Compound activity: PubChem BioAssay, several laboratories
ADAM10 inh = human ADAM10 inhibitors, primary screen, biochemical, QFRET, HTS; inhibition, % at 7 µM; hit rate 0.62% among 370,000; recombinant ADAM10, EDANS/DABCYL FRET peptide cleavage, 3 h; Disintegrin and metalloproteinase domain-containing protein 10 (Homo sapiens), O14672;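 active = inhibition above a per-campaign cutoff equal to the mean of compounds falling between control-based bounds plus 3 SD, cut at about 20% in these data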;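 note: 0% = DMSO wells while the 100% control is not disclosed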
Target sequence (O14672 214-748 limits assumed): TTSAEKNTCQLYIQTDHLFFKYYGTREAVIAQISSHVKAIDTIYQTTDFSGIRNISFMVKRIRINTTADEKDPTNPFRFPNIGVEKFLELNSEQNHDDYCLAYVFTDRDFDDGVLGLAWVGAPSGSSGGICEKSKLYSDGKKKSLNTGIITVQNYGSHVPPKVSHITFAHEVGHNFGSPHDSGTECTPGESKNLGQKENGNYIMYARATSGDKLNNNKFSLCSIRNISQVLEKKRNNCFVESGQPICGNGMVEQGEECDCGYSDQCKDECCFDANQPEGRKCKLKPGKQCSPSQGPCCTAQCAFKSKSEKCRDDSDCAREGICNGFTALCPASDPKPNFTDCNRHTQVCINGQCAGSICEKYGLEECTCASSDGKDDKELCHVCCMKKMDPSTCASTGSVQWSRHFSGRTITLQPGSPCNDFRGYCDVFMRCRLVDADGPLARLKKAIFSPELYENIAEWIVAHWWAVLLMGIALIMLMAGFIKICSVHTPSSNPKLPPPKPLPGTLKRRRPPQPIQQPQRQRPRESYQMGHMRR
FGF22 binding = binders of human FGF22 protein, primary screen, FGF22 synaptogenesis inhibitor project, biophysical, thermal shift, single point; Fibroblast growth factor 22 (Homo sapiens), Q9HCT0; AID 651658, 2012; hit rate 1.5% among 340,000; activity (Tm shift, normalised), % at 9.99 µM; recombinant FGF22 thermal shift, SYPRO orange fluorescence; percent of sucrose octasulfate shift, DMSO zero;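 active = mean Tm shift, scaled 0 neutral to 100 positive control, at about 1.3% or above, every replicate too, limit read from the data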
proKLK7 act = proKLK7 zymogen activators, primary screen, biochemical, fluorescence intensity; Kallikrein-7 (Homo sapiens), P49862; purified proKLK7, EDANS-DABCYL substrate fluorescence; 100% is mature enzyme control, 0% vehicle; activation, % at 7 µM; hit rate 0.9% among 370,000;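 active = activation above the mean of all tested compounds plus 3 SD, computed per campaign excluding outliers beyond control limits, cut at about 13% in these data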
ADAM17 inh = ADAM17 inhibitors, primary screen, biochemical, QFRET; Disintegrin and metalloproteinase domain-containing protein 17 (Homo sapiens), P78536; recombinant ADAM17, EDANS/DABCYL FRET peptide cleavage; inhibition, % at 6.95 µM; hit rate 0.83% among 370,000;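 active = inhibition above the mean of compounds lying between control limits plus 3 SD, set per campaign, cut at about 8.5% in these data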;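 note: 0% = DMSO-only wells as the low control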
rRNA inh HTS = reduced GFP signal of wild-type E. coli, primary screen, bacterial rRNA inhibitor project, GFP/RFP fluorescence, OD600, single point; GFP signal change (wild-type ribosome), % (concentration not given with the values); AID 720706, 2013; E. coli WT GFP vs humanized-ribosome RFP mutants, 24 h; stronger effect = lower value; DMSO median 0, no signal -100; hit rate 1.6% among 350,000;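 active = significant combined selectivity score with lowered wild-type GFP, culture density cut under 30%, mutant RFP and density less affected; inactive = any of these conditions unmet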
* hit, by the source's call; . = not tested or not shown; ! = not active in a repeat. This is a sample that favours compounds with a hit; in the whole collection about 3.8% have one here.

SMILES	ADAM10 inh	FGF22 binding	proKLK7 act	ADAM17 inh	rRNA inh HTS
COc1ccc(/C=N/NC(=O)c2ccccc2O)cc1Cn1nnc2ccccc21	-10	0	1	-9	-23*
O=C(COc1ccccc1)N1CCN(S(=O)(=O)c2ccc(Br)cc2)CC1	6	0	0	-4	-1
CC(=O)c1ccc(S(=O)(=O)N(C)CC(=O)Nc2cc(C)on2)cc1	-8	0	0	3	8
COc1ccccc1CCNC(=O)c1cccc(NC(=O)CC2SC(N3CCCCC3)=NC2=O)c1 (centres undefined)	-4	0	1	-5	-21*
Cc1ccc(-c2csc3nc(C(C)C)oc(=O)c23)c(C)c1	-8	0	0	-5	-24*
CN(C(=O)c1cccc(NC(=O)Cc2ccc(NC(=O)C3CCCN(C(=O)C4CC4)C3)cc2)c1)C1CCCC1 (centres undefined)	1	43*	0	1	10
COc1ccc2[nH]c(=O)c(CN(CCO)S(=O)(=O)c3ccc(C)cc3)cc2c1	-202	0	2	-69	-24*
CCC/C(O)=C1\C(=O)CC(C)(C)CC1=NCc1ccccc1	3	0	0	-1	-22*
CCOc1ccc(/C=C2\SC(=S)N(CCCC(=O)NCCCN3CCOCC3)C2=O)cc1	-5	0	0	-2	-21*
COc1ccccc1/C=C1\SC(=S)N(CCC(=O)NCCCn2ccnc2)C1=O	14	0	0	3	-24*
Clc1nc(Nc2ccc(N3CCOCC3)cc2)c2ccccc2n1	8	43*	0	5	23
COc1ccc(C2=NNC(c3cccnc3)=Nc3ccc(OC)cc32)cc1	-10	0	0	-2	6
O=C(Nc1cccc(O)c1)c1cccc(S(=O)(=O)N2CCCC2)c1	-1	.	1	-4	.
CCOC(=O)Cc1cnc(NC(=O)CSc2nc(C)cc(C)n2)s1	-6	44*	0	-2	-16
O=C(N/N=C/c1ccccn1)c1ccc(NC(=O)c2ccc(F)cc2)cc1	2	0	-1	-2	-10
CC(C)c1cn(CC[C@H]2CC[C@H](NC(=O)C3CCOCC3)[C@@H](CO)O2)nn1	.	.	.	.	1
O=C(COc1ccccc1)N1c2ccccc2Sc2ccccc21	4	0	0	1	-34*
COc1ccc(-c2nc(CN3CCN(c4ncnc5ccccc45)CC3)c(C)o2)c(OC)c1	-3	44*	1	-2	-20
CN(Cc1c(C(=O)N/N=C/c2c(F)cccc2Cl)nnn1-c1nonc1N)c1ccccc1	4	0	0	4	-22*
C[C@H]1CN([C@@H](C)CO)C(=O)c2cccc(NC(=O)c3nc4ccccc4s3)c2O[C@H]1CN(C)CC1CC1	.	0	.	.	-7
CC(C)Cc1nn2c(N)c(/C=C3\C=Nc4ccccc43)c(=O)nc2s1	-7	1.5*	0	-3	1
CCCC#Cc1ccc2c(c1)O[C@H](CN(C)Cc1ccncc1)[C@H](C)CN([C@@H](C)CO)S2(=O)=O	.	0	.	.	-32
C[C@@H]1CN([C@@H](C)CO)C(=O)c2cc(-c3ccccc3F)cnc2O[C@H]1CN(C)C(=O)CN(C)C	.	-1	.	.	-1
C[C@@H]1CN([C@H](C)CO)C(=O)Cc2cc(NC(=O)C3CC3)ccc2O[C@H]1CN(C)C(=O)Nc1ccc(F)cc1	.	0	.	.	4
COc1ccc(C(=O)OCn2nnc3ccccc3c2=O)cc1OC	0	.	0	-1	.
C[C@H]1CN([C@@H](C)CO)S(=O)(=O)c2ccc(-c3ccc(F)cc3)cc2O[C@H]1CN(C)C(=O)C1CC1	.	.	.	.	-6
